# High-throughput results (PubChem)
# HT1080-NT tox = qHTS for induction of synthetic lethality in tumor cells producing 2HG: qHTS for the HT-1080-NT fibrosarcoma cell line. HT-1080-NT fibrosarcoma viability, CellTiter-Glo ATP luminescence, 48 h. Potency, µM (series often up to 46.1 µM), without a hit: at the top dose activity, negative = less viability, usual class: cytotoxic. actives 1.6% (n = 360,000). AID 686970, 2013;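 note: NT is the 2HG producing partner of a matched IDH1 knockdown line; 0% = DMSO-treated cells and -100% = media-only wells without cells; nearly all actives have a fitted effect of over 55% in size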
#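 750 cells/well, RPMI + 5% FBS; 2 h settle, compound pin-transfer, 48 h at 37 degrees C. CellTiter-Glo 10 min RT, luminescence. Normalized to DMSO and media-only wells.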
# MCF10A rerep = A quantitative high throughput screen for small molecules that induce DNA re-replication in MCF 10a normal breast cells | MCF 10A DNA re-replication, Hoechst nuclear intensity, 48 h | Potency, µM (highest dose often 46.1 µM), without a hit: at the top dose activity, positive = re-replication, most hits filed as activators | actives 2.9% (n = 350,000); note: % of control where 0% means no effect; nearly all actives have a fitted effect of over 50% in size
# KB-3-1 cytotox = qHTS assay for MDR1-selective chemotherapeutics: Primary screen using the parental adenocarcinoma cell KB-3-1; actives 1.4% (n = 400,000); AID 1347075, 2019; Potency, µM (titrated, usually from 46.1 µM), most hits filed as cytotoxic; KB-3-1 viability, CellTiter-Glo ATP luminescence, 72 h; note: % is set by controls: 0 for no effect and ±100 for the full control effect; nearly all actives have a fitted effect of over 60% in size
#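 Parental KB-3-1 viability, qHTS format: 72 h compound exposure, 37 °C; CellTiter-Glo; media-only wells and DMSO plates as controls; concentration-effect fits on corrected data.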
# SW480 rerep = A quantitative high throughput screen for small molecules that induce DNA re-replication in SW480 colon adenocarcinoma cells | SW480 DNA re-replication, Hoechst DNA content imaging, 48 h | Potency, µM (top dose mostly 46.1 µM), without a hit: top-dose re-replication activation, usual class: activators | actives 1.8% (n = 340,000); note: % of control where 0% means no effect; nearly all actives have a fitted effect of over 55% in size
#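 DNA re-replication was detected as more nuclei of elevated Hoechst intensity after 48 hr exposure to compound (23 nL pinned per well of 250 cells).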
# KB-V1 cytotox = qHTS assay for MDR1-selective chemotherapeutics: Primary screen using the drug-selected MDR subline cells KB-V1. AID 1347076, 2019. KB-V1 MDR cells viability, CellTiter-Glo, 72 h. actives 3.4% (n = 400,000). Potency, µM (highest dose often 46.1 µM), usual class: cytotoxic; note: % is set by controls: 0 for no effect and ±100 for the full control effect; nearly all actives have a fitted effect of over 60% in size
#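 Following 72 h at 37 degrees C with compound, KB-V1 cell viability was read by CellTiter-Glo luminescence, medium being phenol-red-free DMEM plus 10% FBS; concentration-response parameters came from normalized, curve-fitted qHTS data.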
# HT1080 IDH1KD tx = qHTS for induction of synthetic lethality in tumor cells producing 2HG: qHTS for the HT-1080-IDH1KD cell line; Potency, µM (series often up to 46.1 µM), inactives show top-dose activity, negative = toxicity, most hits filed as cytotoxic; HT-1080 IDH1 knockdown viability, ATP luminescence, 48 h; actives 2% (n = 360,000);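 note: 0% = DMSO wells and -100% = cell-free medium wells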
#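 Cytotoxicity counter-line: IDH1KD HT-1080, 48 h, CellTiter-Glo. Curves classed by r2, magnitude and activity.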
# An asterisk follows results filed as active; i = inactive; u = inconclusive; x = no result shown; [ ] = remark or other dose. The list is not random: actives were taken first. Their share in the collection is about 8%. Calls come from the whole dose curve; as a rule, active = well fitted curve in the direction sought with a large enough effect; inconclusive = small, poorly fitted or top-dose-only effect, or another doubt; inactive = no such curve, though single readings can be large; an effect the other way counts as inactive or inconclusive. Potency is the fitted concentration of half-maximal effect.
SMILES,HT1080-NT tox,MCF10A rerep,KB-3-1 cytotox,SW480 rerep,KB-V1 cytotox,HT1080 IDH1KD tx
S=C(NCc1ccc(Cl)cc1)NCc1ccccn1,5.5%,-10.2%,i,-6.1%,i,2.5%
CC(C)CCC(CCNCc1ccccn1)c1ccc(Cl)cc1 (centres undefined),u,u,u,u,10.3µM*,u
O=C1CCc2cc(S(=O)(=O)Nc3cccc(Br)c3)ccc2N1,x,x,i,x,i,x
O=C(Nc1ccccn1)c1sc2ccccc2c1Cl,x,x,i,x,i,x
Cc1ccc(-n2ncc(C(=O)N3CCN(C4CCCCC4)CC3)c2C2CCN(C(=O)OC(C)(C)C)CC2)cc1C,x,x,i,x,i,x
COc1ccc(Cn2c(C(=O)O)c(CNCCc3cccs3)c3ccc(C)cc32)cc1,x,x,i,x,i,x
O=C1C(=Cc2ccc(F)cc2)CCc2ccccc21,-22.7%,x,i,x,i,-15.3%
Cc1ccc(NC(=O)c2ccc3c(=O)n4nc(Nc5ccccc5C)sc4nc3c2)cc1C,x,x,i,x,i,x
COc1ccccc1N1CCN(C(=O)c2cccc(S(=O)(=O)N3c4ccccc4CC3C)c2)CC1 (centres undefined),u,u,i,20.7%,3.66µM*,u
CCOc1ccccc1N1CCN(C(=O)Cc2ccc(S(=O)(=O)N3CCOCC3)s2)CC1,-3.4%,2.1%,i,u,23.1µM*,1.4%
CC1CCN(CC2CCN(C(=O)Nc3ccc(Br)cc3F)CC2)CC1,x,x,i,x,i,x
CCCCNS(=O)(=O)c1ccc2nc(SCC(N)=O)[nH]c2c1,-12.6%,0.6%,i,u,i,-3.1%
COc1ccc(C(NC(=O)C(C)C)c2ccc3cccnc3c2O)cc1 (centres undefined),1.64µM*,8.0%,i,u,u,u
COc1cc(CNn2nnnc2N)ccc1OCc1c(Cl)cccc1Cl,-20.9%,0.5%,16.4µM*,0.2%,14.6µM*,-17.1%
CCn1c(N2CCN(C(=S)NCC(C)C)CC2)nc2ccccc21,0.0%,18.4µM*,i,17.2%,10.3µM*,-0.4%
CCOC(=O)C1=C(CN2CCC(C(=O)OCC)CC2)NC(=O)NC1c1ccc(Cl)cc1 (centres undefined),x,x,i,x,i,x
CCCCc1ccc(NC(=O)CSc2nc3ccccc3nc2N2CCOCC2)cc1,x,x,i,x,i,x
Cc1cccc(C)c1OCC(O)Cn1c2ccccc2c2ccccc21 (centres undefined),-23.3%,20.6µM*,u,u,u,u
Cc1cc2c(cc1C)N(Cc1ccc(Cl)cc1)C1=NCCCN12,25.9µM*,20.8%,u,-0.8%,u,u
CCOC(=O)c1sc(NC(=O)CSc2nc(C)cc(C)c2C#N)c(C#N)c1C,6.7%,2µM*,i,-3.4%,i,10.4%
O=C(/C=C/c1ccccc1)c1cc(Br)ccc(=O)c1O,18.4µM*,u,11.6µM*,u,u,u
O=C(NC(=S)Nc1ccccc1O)c1ccc(-c2ccc(Cl)cc2)o1,u,16.4µM*,u,13.8%,i,u
Cc1oc(-c2cccc(Cl)c2)nc1CN1CCC(C(=O)NCc2ccc(F)cc2)CC1,x,x,i,x,i,x
COc1ccccc1NC(=O)CSc1nnc2c(n1)[nH]c1ccccc12,x,x,i,x,11.6µM*,x
O=C(CCC1CCCN(C(=O)c2ccco2)C1)NCc1ccccc1F (centres undefined),-14.5%,3.6%,i,3.9%,i,-28.6%
SMILES,HT1080-NT tox,MCF10A rerep,KB-3-1 cytotox,SW480 rerep,KB-V1 cytotox,HT1080 IDH1KD tx
CCOc1ccc2c3c(c(=O)oc2c1OCC)CCCC3,-2.4%,u,i,1.4%,7.31µM*,9.6%[9.24 µM]
O=C(COc1ccc(Cl)cc1Cl)N/N=C/C1CC=CCC1 (centres undefined),-1.9%,12.0%,i,1.0%,i,-6.6%
CC(C)(CNS(=O)(=O)c1ccc2c(c1)OCCO2)N1CCOCC1,10.7%,1.3%,i,1.7%,i,1.8%
CCCN(CCC)CCNC(=O)c1cc2c(-c3ccccc3F)nn(C)c2s1,-24.5%,94.4%,i,u,u,u
Cc1cc(C(=O)N/N=C/c2ccc(-c3ccc([N+](=O)[O-])cc3Cl)o2)n[nH]1,-2.1%,18.4µM*,i,18.4µM*,i,1.2%
COCCNC(=O)Cn1cnc([N+](=O)[O-])n1,-0.4%,-47.9%,i,-3.1%,i,10.8%
COc1ccc(S(=O)(=O)N2CCC3(CC2)OCCN3S(=O)(=O)c2cccs2)cc1,-2.5%,14.2%,i,5.9%,8.2µM*,5.2%
CCOC(=O)c1cc(-c2ccccc2)n(-c2cccc(C(=O)NC(C)(C)C)c2)c1C,x,x,i,x,i,x
COc1ccc2c(-c3ccc(S(N)(=O)=O)cc3)c(-c3ccc(S(C)(=O)=O)cc3)sc2c1,23.1µM*,u,i,u,i,u
Cc1c(C=O)c(C=O)c(C)n1Cc1ccccc1,8.2µM*,10µM*,u,u,u,4.11µM*
COc1ccc(-n2ncc3c(NC4CCCC4)ncnc32)cc1,x,x,i,x,i,x
CC(=O)c1ccc(Nc2ccc(-c3ccccc3C)nn2)cc1,-0.6%,25.9µM*,i,24.4%,i,2.6%
O=C(Cc1ccccc1)NNC(=O)Nc1cccc(Cl)c1,-13.5%,-1.2%,i,14.0%,i,0.3%
